# According to PubChem BioAssay (NCATS):
# “And” between values parts separate entries of the source, which are not always exact repeats. Equal entries are not always repeated. Inconclusive results are not listed. The source made the active and inactive calls. Unless noted, calls follow the shape of the dose curve; as a rule, active = well fitted curve in the direction sought with a large enough effect; inconclusive = small, poorly fitted or top-dose-only effect, or another doubt; inactive = no such curve, though single readings can be large; an effect the other way counts as inactive or inconclusive. Numbered stars: 1 amine (or outer) side, 2 acyl side, 3 side chain; on linkers, the order of the positions; unused ones are H or OH. Bridge positions count the residues as written; N and C are the ends. Square brackets hold non-standard residues; d marks the D form. Peptide text beside a SMILES is read from it. I, II: the chains in the order shown. Actinocin(9to1) = Cc1c2oc3c(C)ccc(C(=O)[*:1])c3nc-2c(C(=O)[*:2])c(N)c1=O; NMeV = CN[C@H](C(=O)O)C(C)C; Sar = CNCC(=O)O
# What was measured:
# [1] = qHTS Assay for Identifying Gametocytocidal Compounds (AID 743244); also: potency is read from the fitted curve at half-maximal effect;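 as to max response: % is scaled to controls: 0 for no effect and ±100 for the full control effect; actives lower the fluorescent signal which means gametocytes are killed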; conditions: P. falciparum 3D7 stage III-V gametocytes, alamarBlue, 72 h; max response: stronger effect = lower value
# Method in brief: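 Viability read-out was resazurin reduction (alamarBlue, 24 h) measured at Ex 525/Em 598 nm. Beforehand, late-stage (III-V) 3D7 P. falciparum gametocytes at 20,000 cells/well were incubated with compound 72 h at 37C under 5% CO2.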
# [2] = qHTS assay for measurement of the activity of small molecule inhibitors on Zika virus induced Caspase-3 activity in human iPSC derived neural progenitor cells (hNPCs) (AID 1224857); also: % of control where 0% means no effect; nearly all actives have a fitted effect of over 65% in size
# Method in brief: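 Percent inhibition of virus-induced caspase-3/7 luminescence (Caspase-Glo), scaled between uninfected cells and Zika-infected cells. hNPCs received compound 1 hr before ZIKV at 2 FFU/cell, with 6 hours infection at 37 C.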
# [3] = qHTS assay for small molecule agonists of the antioxidant response element (ARE) signaling pathway measured by Nrf2-dependant transcriptional activity (AID 720636; active = well fitted curve in the direction sought with a large enough effect in the repeat runs; an effect the other way counts as inactive or inconclusive;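 also: HepG2 cells with an ARE-driven luciferase reporter; % of control where 0% means no effect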)
# Method in brief: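 Attachment 6 hr at 37 C, then compound versus DMSO vehicle for 16 hr in ARE-luc HepG2 cells (1% dialyzed FBS); luminescence recorded 30 min after ONE-Glo addition at room temperature.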
# [4] = qHTS assay for small molecule antagonists of the retinoid-related orphan receptor gamma (ROR-gamma) signaling pathway - cell viability counter screen (AID 720652; active = well fitted curve in the direction sought with a large enough effect in the repeat runs; an effect the other way counts as inactive or inconclusive;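 also: compound exposure lasted 16 hr before ATP read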; also: potency is read from the fitted curve at half-maximal effect)
# Method in brief: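 CHO RORE-LUC/TET-ROR line, 1,000 cells/well, 37 C 5% CO2 5 hr; cpd or DMSO + doxycycline induction, 16 hr. CellTiter-Glo, 30 min RT, luminescence = ATP content.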
# [5] = qHTS assay for small molecule agonists of the antioxidant response element (ARE) signaling pathway measured by Nrf2-dependant transcriptional activity - cell viability counter screen (AID 720653; active = well fitted curve in the direction sought with a large enough effect in the repeat runs; an effect the other way counts as inactive or inconclusive; also: % is scaled to controls: 0 for no effect and ±100 for the full control effect); conditions: ARE-bla HepG2 viability, CellTiter-Glo ATP luminescence, 16 h; stronger effect = lower value
# Method in brief: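 Cytotoxicity counter screen: intracellular ATP quantified by CellTiter-Glo luminescence in the same ARE-bla HepG2 plates, after 16 h compound exposure and a 2 h beta-lactamase substrate step.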
# [6] = qHTS assay for cell viability of the p53RE-bla HCT-116 cell line (AID 743292); also: % is scaled to controls: 0 for no effect and ±100 for the full control effect; nearly all actives have a fitted effect of over 55% in size
# Method in brief: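 Compound-exposed HCT-116 (p53RE-bla) cells, 4,000 per well, were kept 16 h at 37 C following a 5 h preincubation. Cell number was estimated from total ATP by CellTiter-Glo luminescence read after 30 min at room temperature.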
# [7] = target: Tyrosine-protein kinase Yes (Homo sapiens) (UniProt P07947); assay: qHTS for small molecule inhibitors of Yes1 kinase: Primary Screen (AID 686947);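 also: plate controls were DMSO with enzyme for no effect and no-enzyme DMSO wells for full effect; nearly all actives have a fitted effect of over 60% in size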
# Sequence of Tyrosine-protein kinase Yes (Homo sapiens) (P07947 whole entry, looked up): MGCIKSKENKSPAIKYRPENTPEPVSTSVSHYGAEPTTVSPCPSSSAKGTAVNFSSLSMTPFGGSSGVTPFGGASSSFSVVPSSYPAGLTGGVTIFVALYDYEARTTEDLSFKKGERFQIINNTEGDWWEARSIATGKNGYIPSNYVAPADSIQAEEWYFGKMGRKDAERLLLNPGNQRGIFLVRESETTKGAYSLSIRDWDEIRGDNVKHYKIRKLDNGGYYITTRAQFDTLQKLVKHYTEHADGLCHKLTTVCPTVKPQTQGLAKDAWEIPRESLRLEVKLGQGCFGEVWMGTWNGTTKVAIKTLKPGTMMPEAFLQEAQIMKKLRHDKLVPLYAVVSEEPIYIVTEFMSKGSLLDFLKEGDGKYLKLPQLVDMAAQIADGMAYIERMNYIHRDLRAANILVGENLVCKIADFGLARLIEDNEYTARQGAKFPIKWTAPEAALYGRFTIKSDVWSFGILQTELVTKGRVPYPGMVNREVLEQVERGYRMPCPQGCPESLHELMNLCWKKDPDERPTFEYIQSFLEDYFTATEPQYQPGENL
# Method in brief: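 In this qHTS format, inhibition is expressed relative to DMSO controls with enzyme (maximum) and without enzyme (minimum). The 60 min room-temperature reaction uses 0.1 mM ATP, with ADP detected by luminescence.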
# [8] = qHTS for small molecule inhibitors of Yes1 kinase: Counter Assay (AID 686950);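 also: no kinase present so only ADP-Glo detection of a fixed ADP amount is tested; luminescence from ADP-Glo reporting ADP in a fixed ATP and ADP mixture; 0% = DMSO wells with ATP plus ADP and -100% = ATP-only wells without ADP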
# Method in brief: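 ADP-Glo luminescence read after a 60 min room-temperature incubation of compound with an ATP/ADP mix (0.08 mM/0.02 mM) and no kinase, following a 20 min compound preincubation. Signal scaled between ATP+ADP (max) and 0.1 mM ATP-only (min) wells; Tris pH 7.5, Mg2+, DTT.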
# [9] = qHTS profiling for inhibitors of Plasmodium falciparum (3D7) proliferation (AID 743322);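 also: infected erythrocytes exposed to compound for 72 h before lysis; 100% = DMSO vehicle wells and 0% = 0.29 µM artemisinin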; conditions: P. falciparum 3D7 proliferation; at 28.7 µM (top of the series) unless noted
# Method in brief: (§1)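 Parasite DNA was quantified by SYBR Green I fluorescence (ex 485, em 535 nm) after overnight lysis in saponin/Triton buffer at room temperature. Cultures at 0.3% parasitemia and 2.5% hematocrit were first exposed to compound for 72 h at 37 C; signals were normalised to artemisinin (0.29 uM) and vehicle wells.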
# [10] = qHTS profiling for inhibitors of Plasmodium falciparum (DD2) proliferation (AID 743323; call rule not given here); conditions: lower = more inhibition; at 28.7 µM (top of the series) unless noted
# Method in brief: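 P. falciparum Dd2-infected erythrocytes (0.3% parasitemia, 2.5% hematocrit) exposed 72 h at 37 C, 5% CO2. Lysis with SYBR Green, overnight at room temperature, fluorescence 485/535 nm; normalized to 0.29 uM artemisinin and DMSO.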
# [11] = qHTS profiling for inhibitors of Plasmodium falciparum (HB3) proliferation (AID 743324); conditions: Plasmodium falciparum HB3 blood-stage proliferation; at 28.7 µM (top of the series) unless noted;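 also: 100% = DMSO vehicle wells and 0% = artemisinin-treated control wells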
# Method in brief: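 SYBR Green fluorescence (485 ex/535 em) of lysed cultures, incubated overnight at room temperature in the dark, quantifies parasite DNA. Infected erythrocytes at 0.3% parasitemia and 2.5% hematocrit were exposed 72 h; values normalized to DMSO and 0.29 uM artemisinin controls.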
# [12] = qHTS profiling of the MIPE4 collection as inhibitors of Plasmodium falciparum (3D7) proliferation (AID 743344; call rule not given here;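 also: scaled between DMSO vehicle wells and 0.29 µM artemisinin as full inhibition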); conditions: P. falciparum 3D7 in erythrocytes, SYBR Green DNA fluorescence, 72 h; at 28.5 µM (top of the series) unless noted
# Method in brief: as §1
# [13] = qHTS profiling of the MIPE4 collection as inhibitors of Plasmodium falciparum (DD2) proliferation (AID 743345; call rule not given here); conditions: P. falciparum Dd2 in erythrocytes, SYBR Green DNA, 72 h; at 28.5 µM (top of the series) unless noted
# Method in brief: as §1
# [14] = qHTS profiling of the MIPE4 collection as inhibitors of Plasmodium falciparum (DD2) proliferation (Rep 2) (AID 743346; call rule not given here); conditions: P. falciparum Dd2 in erythrocytes, SYBR Green DNA, 72 h; at 28.5 µM (top of the series) unless noted
# Method in brief: as §1
# [15] = qHTS profiling of the MIPE4 collection as inhibitors of Plasmodium falciparum (HB3) proliferation (AID 743347; call rule not given here;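 also: plate controls were DMSO vehicle wells for no effect and artemisinin wells for full effect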); conditions: P. falciparum HB3 in erythrocytes, SYBR Green DNA, 72 h; at 28.5 µM (top of the series) unless noted
# Method in brief: as §1
# [16] = qHTS assay for measurement of the activity of small molecule inhibitors on Zika virus induced Caspase-3 activity in human astrocytoma cells (AID 1224859);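 also: plate controls were ZIKV-infected untreated cells for no effect and uninfected cells for full effect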
# Method in brief: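 Luminescent caspase-3/7 read-out (30 min reagent, room temperature) in human SNB-19 cells infected 6 h with ZIKV (2 FFU/cell) after 1 h compound pre-incubation; Data were normalised to uninfected and infected wells.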
smiles,measurement,setting,value
COC(=O)[C@@H]1CC2=CC(=O)CC[C@]2(C)[C@@]23O[C@@H]2C[C@@]2(C)[C@@H](CC[C@@]24CCC(=O)O4)[C@H]13,max response,[1],1.84% (inactive)
same,outcome,[2],inactive
CC1(C)O[C@@H]2C[C@H]3[C@@H]4C[C@H](F)C5=CC(=O)C=C[C@]5(C)[C@H]4[C@@H](O)C[C@]3(C)[C@]2(C(=O)CO)O1,max response,[1],-4.1% (inactive)
same,outcome,[2],inactive
COC1=CC(=O)C[C@@H](C)[C@]12Oc1c(Cl)c(OC)cc(OC)c1C2=O,Potency,[3],inactive
same,Potency,[4],inactive
same,max response,[5],2.34% (inactive)
same,max response,[1],1.7% (inactive)
same,outcome,[6],inactive
same,outcome,[2],inactive
C#C[C@]1(O)CC[C@H]2[C@@H]3CCc4cc(OC5CCCC5)ccc4[C@H]3CC[C@@]21C,max response,[1],6.16% (inactive)
same,outcome,[2],inactive
Nc1nc2ncc(CNc3ccc(C(=O)N[C@@H](CCC(=O)O)C(=O)O)cc3)nc2c(=O)[nH]1,max response,[1],17.9% (inactive)
same,outcome,[2],inactive
Nc1ccn([C@@H]2O[C@H](CO)[C@@H](O)C2(F)F)c(=O)n1,outcome,[7],inactive
same,outcome,[8],inactive
same,max response,[1],15.6% (inactive) and -5% (inactive)
same,remaining parasite growth % (stronger effect = lower value),[9],-1.17% [at 57.5 µM]
same,"activity, percent of control",[10],1.07% [at 57.5 µM]
same,"remaining proliferation (% of control), lower = more inhibition",[11],0.276% [at 57.5 µM]
same,outcome,[2],inactive
COc1cc(C(=S)N2CCOCC2)cc(OC)c1OC,max response,[1],7.8% (inactive)
same,outcome,[2],inactive
CN1CCN(CCCN2c3ccccc3Sc3ccc(S(=O)(=O)N(C)C)cc32)CC1,Potency,[1],5640 nM (active)
same,remaining parasite growth % (stronger effect = lower value),[9],1.46% [at 9.63 µM]
same,"activity, percent of control",[10],2.48% [at 9.63 µM]
same,"remaining proliferation (% of control), lower = more inhibition",[11],1.27% [at 9.63 µM]
same,"parasite growth, % of DMSO control",[12],63.5% [at 9.64 µM]
same,"parasite growth remaining, % of DMSO control (lower = more inhibition)",[13],44% [at 9.64 µM]
same,"parasite growth, % of control (lower = inhibition)",[14],48.8% [at 9.64 µM]
same,"growth, % of control",[15],68.8% [at 9.64 µM]
same,outcome,[2],inactive
same,outcome,[16],inactive
"Cc1c2oc3c(C)ccc(C(=O)N[C@@H]4C(=O)N[C@H](C(C)C)C(=O)N5CCC[C@H]5C(=O)N(C)CC(=O)N(C)[C@@H](C(C)C)C(=O)O[C@@H]4C)c3nc-2c(C(=O)N[C@@H]2C(=O)N[C@H](C(C)C)C(=O)N3CCC[C@H]3C(=O)N(C)CC(=O)N(C)[C@@H](C(C)C)C(=O)O[C@@H]2C)c(N)c1=O (I: T[dV]P[Sar][NMeV] / II: T[dV]P[Sar][NMeV]; ester I:1-I:C, II:1-II:C; linker I:N-II:N via Actinocin(9to1))",Potency,[4],106 nM (active)
same,max response,[5],-29.7% (inactive) and -9.89% (inactive)
same,Potency,[1],70.8 nM (active)
same,outcome,[6],inactive
same,outcome,[2],inactive
CCOc1ccc(Cc2nccc3cc(OCC)c(OCC)cc23)cc1OCC,max response,[1],10.4% (inactive)
same,outcome,[2],inactive
CCCCC(=O)O[C@]1(C(=O)CO)CC[C@H]2[C@@H]3CCC4=CC(=O)CC[C@]4(C)[C@H]3[C@@H](O)C[C@@]21C,max response,[1],5.31% (inactive)
same,outcome,[2],inactive
same,outcome,[16],inactive
CCC(C(=O)OCCN(CC)CC)c1ccccc1 (configuration not stated),max response,[1],-1.81% (inactive)
same,outcome,[2],inactive
Cc1c(N(C)CS(=O)(=O)O)c(=O)n(-c2ccccc2)n1C,max response,[1],18.3% (inactive)
same,outcome,[2],inactive
